D1 antagonist: Antagonist of Human D 1 Dopamine Receptor: qHTS; HEK293 TREx D1 cells, calcium flux, dopamine EC80; hits give low values; activity change, negative = inhibition, % at 10 µM; 3.2% of 360,000 active; in the data active = activity change below about -30%; also: % is scaled to controls: 0 for no effect and ±100 for the full control effect
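Inducible Hek293 Trex D1 cells (tetracycline, overnight, 30 C). Calcium dye 30–90 min RT. Antagonist mode: EC80 dopamine added after 180 s compound read.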
D1 ag: Allosteric Agonists of the Human D1 Dopamine Receptor: qHTS; D(1A) dopamine receptor (Homo sapiens), P21728; HEK293 T-REx D1 cells, calcium flux, agonist mode; activation, % at 2 µM; 1% of 360,000 active; AID 504660, 2011; also: 0% is about no effect
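Agonism was scored from calcium flux recorded over 180 s (1 read/s) after pintool compound addition, following a 10-cycle baseline. Cells were inducible force-coupled HEK293 TREx D1, plated overnight at 30 C and loaded with no-wash calcium dye.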
D1 potentiator: Potentiators of Human D1 Dopamine Receptor: qHTS. AID 504651, 2011. HEK293 TREx D1 cells, calcium flux, dopamine EC20 potentiation. 0.036% of 360,000 active. D(1A) dopamine receptor (Homo sapiens), P21728. potentiation, % at 10 µM; in the data active = potentiation above about 30%; also: 0% is about no effect
TRHR enhancer: qHTS for Small Molecule Agonists and Allosteric Enhancers of Human TRH Receptor: Primary Screen for Enhancers | TRHR cells, fluo-8 calcium fluorescence, EC20 TRH enhancement | Thyrotropin-releasing hormone receptor (Homo sapiens), P34981 | 0.66% of 360,000 active | enhancement, % at 2 µM; in the data active = enhancement above about 30%; also: 0% is about no effect
Target sequence (P34981 whole entry, looked up): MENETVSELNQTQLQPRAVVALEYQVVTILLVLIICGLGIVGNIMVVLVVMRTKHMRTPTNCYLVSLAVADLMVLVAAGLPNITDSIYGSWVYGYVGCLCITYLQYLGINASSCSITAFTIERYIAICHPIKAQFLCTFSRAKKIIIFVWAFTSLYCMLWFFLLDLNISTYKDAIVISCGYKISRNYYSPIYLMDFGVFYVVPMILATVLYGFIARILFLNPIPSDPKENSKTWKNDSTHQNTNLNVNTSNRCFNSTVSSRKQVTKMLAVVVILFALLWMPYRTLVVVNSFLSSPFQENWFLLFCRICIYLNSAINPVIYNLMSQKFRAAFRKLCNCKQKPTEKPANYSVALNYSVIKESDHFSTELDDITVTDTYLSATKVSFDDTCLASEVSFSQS
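Enhancer read-out: after compound pinning and an initial kinetic agonist-mode read, an EC20 of TRH (10 nM final) was injected and fluo-8 calcium signal (Ex 480/Em 530) followed at 1 s/cycle for 100 cycles in TRHR-expressing cells.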
TRHR ag: qHTS for Small Molecule Agonists and Allosteric Enhancers of Human TRH Receptor: Primary Screen for Agonists | activation, % at 2 µM | Thyrotropin-releasing hormone receptor (Homo sapiens), P34981 | TRHR cells, calcium flux fluo-8, FDSS agonist mode | AID 493084, 2011 | 0.18% of 360,000 active; also: 0% is about no effect
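TRHR-expressing cells, plated overnight in medium with 10% serum, were loaded with fluo-8 calcium dye at room temperature. After a 10 s baseline, library compound was pin-added and calcium release was recorded kinetically (ex 480/em 530) as agonist response.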
Active calls of the source: *; . = not tested or not shown. Most compounds without a hit are left out; they make up all but 4.7% or so of the library. Rule as the data show it, unless noted: active = activation above about 30%; inactive = the rest.

SMILES	D1 antagonist	D1 ag	D1 potentiator	TRHR enhancer	TRHR ag
CCOC(=O)Cc1csc(NC(=O)C(C)c2ccc([N+](=O)[O-])cc2)n1 (stereo unspecified)	-38*	58*	-5	-6	9
CN(CC(=O)Nc1cccc(F)c1)C(=O)c1csc2c1CCCC2	-3	33*	-11	0	0
CCC(NC(=O)Nc1cccc(C)c1)c1c(-n2cccc2)sc2c1CCN(C)C2 (stereo unspecified)	-3	5	-3	13	1
N=c1c2c(-c3ccccc3)c(-c3ccccc3)n(Cc3ccco3)c2ncn1CCCn1ccnc1	16	14	-2	5	1
COc1ccc(-c2n(CC(=O)OC3CC(C)CCC3C(C)C)c3ccccc3[n+]2C)cc1 (stereo unspecified)	17	3	6	-4	0
COc1ccc(CCNC(=O)CCCn2c(=O)c3ccccc3n(Cc3ccccc3C)c2=O)cc1OC	-33*	-1	3	11	-1
COc1ccc(CNC(=O)c2ccc3nc(CCc4ccccc4)oc3c2)cc1	-3	53*	-3	2	2
CCN1CCN(c2ccc(NC(=O)c3cc(S(=O)(=O)N4CCCC4)ccc3Cl)cc2)CC1	-42*	3	-13	0	1
CC(C)NC(=O)Cn1c(=O)n(CC(=O)N2CCCCC2)c(=O)c2sccc21	4	1	0	-2	1
Cc1nn(-c2ccccc2)c(C)c1/C=C/C(=O)OCC(=O)N(C)C1CCS(=O)(=O)C1 (stereo unspecified)	-84*	2	-6	4	1
CCc1ccc(NC(=O)Cn2c(=O)n(CCCCC(=O)NCc3ccccc3Cl)c(=O)c3ccccc32)cc1	9	2	2	-2	2
COC(=O)/C=c1/s/c(=C(\C#N)C(=O)NCc2ccco2)n(-c2ccccc2)c1=O	-33*	1	-2	-2	1
CN1CCN(C2=Cc3ccccc3Sc3cc(F)ccc32)CC1	-62*	8	-9	1	0
c1ccc(C2(CN3CCNC[C@H]3Cc3cccc4ccccc34)CC2)cc1	-56*	77*	-7	7	0
O=C(COC(=O)CCc1nc2ccccc2c(=O)[nH]1)Nc1ccccc1Cl	-41*	1	5	9	-1
CS(=O)(=O)N(Cc1ccccc1)c1ccc(C(=O)Nc2ccccc2C(=O)O)cc1	7	1	18	1	-1
CCc1ccc(NC(=O)C(CC)c2ccccc2)cc1 (stereo unspecified)	3	41*	14	-9	12
COc1cccc(OC)c1OCC(O)CN1CCN(c2ccccc2F)CC1 (stereo unspecified)	-18	4	-6	2	-1
N#Cc1ccc(-c2ccccc2)nc1SCCN1CCOCC1	-9	-2	-7	8	0
COc1ccc(CN2CCC(CNS(=O)(=O)c3cccc(C(F)(F)F)c3)CC2)cc1	-12	35*	-6	12	1
COc1ccc(S(=O)(=O)N2CCC(O)(c3ccc(Cl)cc3)CC2)cc1OC	-23	0	-4	-1	0
CN(C)CCN(C(=O)c1ccc(S(=O)(=O)N2CCc3ccccc32)cc1)c1nc2ccc(F)cc2s1	-36*	2	-11	-22	0
Cc1cc(C)nc(NC(=O)/C=C/c2ccccc2Cl)c1	-70*	1	6	-2	-1
Nc1c(C(=O)c2ccc(Cl)cc2)sc2nsc(SCCN3CCOCC3)c12	-25	103*	-1	-5	27
CCn1c(COc2ccccc2C)nnc1SCc1nc2ccccc2c(=O)[nH]1	-30*	2	-3	0	0
SMILES	D1 antagonist	D1 ag	D1 potentiator	TRHR enhancer	TRHR ag
CCCCn1c(CN(C)Cc2ccccc2)nc2c1c(=O)n(C)c(=O)n2C	1	4	3	-4	-1
Cn1cccc1/C=C(/C#N)C(N)=S	-49*	2	-4	-26	-2
CCOC(=O)c1ccc(NC(=O)CC2C(=O)N(c3ccc(F)cc3)C(=O)N2Cc2ccc3c(c2)OCO3)cc1 (stereo unspecified)	-23	5	-6	-4	2
COc1ccc(N2CCN(C(C)C(=O)N3CCCC3)CC2)cc1 (stereo unspecified)	0	0	-2	-11	0
COc1ccc(NC(=O)CSc2ccc3nnc(CCNC(=O)c4ccccc4)n3n2)cc1OC	-2	0	0	-1	1
CN(C)CCCNS(=O)(=O)c1ccc(Oc2ncc(C(F)(F)F)cc2Cl)cc1	-17	61*	-7	5	-1
C=Cc1ccc(CSc2nnc(C)n3c2cc2occc23)cc1	6	4	-2	8	0
CCCCN(CC)Cc1c(O)ccc2c3c(c(=O)oc12)CCC3	-10	0	-6	4	0
Cc1ccc(Cn2nc(C)c(NC(=O)C3(C)CC3(Br)Br)c2C)cc1 (stereo unspecified)	-38*	0	-4	6	0
Cc1ccccc1OCC(=O)Nc1ccc2[nH]c(=O)sc2c1	-49*	14	-4	-4	0
CCc1cc2c(s1)c1cnn(Cc3ccccc3F)c(=O)c1n2C	9	24	-1	1	1
O=C(CC1CC2CCC1C2)NCCc1ccc(Cl)cc1 (stereo unspecified)	-1	0	-5	-7	-1
Cc1ccc(Cl)cc1N1CCN(S(=O)(=O)c2ccc3[nH]c(=O)ccc3c2)CC1	-89*	1	-15	1	-1
CN1CCN(S(=O)(=O)c2ccc(SCCOc3ccc(Cl)cc3)nc2)CC1	-44*	14	-15	16	2
COc1ccc(CCNC(=O)CCc2cn(Cc3ccccc3Cl)c3ccccc23)c(OC)c1	-36*	4	-2	-7	1
CCC1=NN2C(=N)/C(=C/c3cc(C)n(Cc4ccccc4)c3C)C(=O)N=C2S1	-51*	66*	-11	2	0
Cc1cccc(CN2CCSc3sccc3C2=O)c1	1	6	2	-4	-1
COc1ccc(CCNC(=O)Cn2c(=O)n(-c3ccc(F)cc3F)c(=O)c3sccc32)cc1OC	-36*	0	-6	2	-1
CCOC(=O)c1ccccc1NC(=O)C1CC(=O)N(C2CCCCC2)C1 (stereo unspecified)	17	7	2	14	2
Cc1ccccc1NC(=S)N(CCN1CCCCCC1)Cc1cccs1	-16	1	-5	2	1
COc1ccc(C(=O)COC(=O)CN2C(=O)C3C4C=CC(C5CC45)C3C2=O)cc1 (stereo unspecified)	-33*	9	0	3	0

From PubChem BioAssay
